PAX8 reporter: PAX8 transcriptional activity inhibition; RMG-I TPO-luciferase reporter, SteadyGlo, 24 h; inhibition, % at 12.6 µM; 360,000 compounds, 1.2% hits; AID 652154;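 active = mean replicate inhibition at least 60% with every replicate also reaching 60%; inconclusive = only one of the two criteria is met; inactive = mean below 60% and not all replicates reaching 60%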;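 note: luciferase light reporting Pax8 driven TPO promoter activity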
LGR2 antag: Drosophila LGR2 receptor signaling inhibition; HEK293 LGR2, CRE-luciferase, bursicon-stimulated, 4 h; inhibition, % at 9.99 µM; 380,000 compounds, 0.35% hits; AID 720647;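 active = drop in luminescence signal, shown as inhibition above about 50% in the replicate tests, limit read from the data, passing the limit was not always enough; inconclusive = probably only some replicates passing the limit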;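 note: agonist challenge used bursicon conditioned medium at about half maximal strength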
F508del corr: correctors of CFTR F508del function in bronchial epithelial cells. activity (quench increase), % at 7.58 µM. 350,000 compounds, 0.36% hits. CFBE cells, YFP halide quenching; stimulated with forskolin plus potentiator P3; % fluorescence drop versus neutral controls;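 active = mean added fluorescence quench of at least 8% versus neutral control, with both replicates also reaching 8%; inconclusive = only one of the mean or replicate conditions met; inactive = mean below 8% and not both replicates reaching 8%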;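 note: cells transiently co-express mutant CFTR-F508del with the halide-sensitive YFP; corrector assay measuring rescue of mutant channel to the surface after 24 h compound exposure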
EWS-Fli inh: inhibitors of EWS/Fli oncoprotein transcriptional activity | A673 NR0B1-luciferase reporter, viability-normalised | inhibition, % at 12.6 µM | 350,000 compounds, 0.67% hits | AID 651661;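 active = mean inhibition of at least 50% after viability correction, with every replicate also passing that limit; inconclusive = mean reaches 50% but only one of two replicates passes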;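 note: firefly luciferase signal divided by Alamar Blue viability fluorescence both relative to DMSO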
Hits are given with their value; 0 = inactive; ? = inconclusive; - = not tested or not shown; ! = repeats disagree. Hits are enriched below; roughly 1.8% of the tested compounds scored in any of these assays.

SMILES	PAX8 reporter	LGR2 antag	F508del corr	EWS-Fli inh
Cc1cc(-c2ccccc2)nc(N(C)NC(=O)C2CC2)c1S(C)(=O)=O	0	0	8.5	0
CC[n+]1c(/C=C2\Sc3ccccc3N2C)ccc2cccc(C)c21	61	81	18	0
O=C(C[C@@H]1CC[C@H]2[C@@H](COC[C@H](O)CN2Cc2ccc(Oc3ccccc3)cc2)O1)N1CCc2ccccc2C1	106	-	0	0
Cc1nc(Cc2nnc(SCC(=O)N3c4ccccc4NC(=O)C3(C)C)o2)cs1	0	0	0	0
Cc1ccccc1S(=O)(=O)N1[C@@H]2CNC[C@H]1C2c1ccc(-c2ccncc2)cc1 (some centres not stated)	0	0	0	0
CC1(C(=O)Nc2cccc(OC(F)(F)F)c2)Cc2c(-c3cccc(C(F)(F)F)c3)ccnc2O1 (configuration not stated)	0	0	0	0
COc1ccc(CN2C[C@@H](C)[C@@H](OC)CN(C)C(=O)c3ccc(NC(C)=O)cc3OC[C@H]2C)cc1	0	0	0	0
COc1ccc(S(=O)(=O)Nc2ccc3c(c2)CC(=O)N([C@H](C)CO)C[C@H](C)[C@@H](CN(C)Cc2ccc(C(F)(F)F)cc2)O3)cc1	112.9	-	0	0
COc1ccc(-c2cc(NC=O)c3ncc(-c4cc(OC)c(OC)c(OC)c4)n3c2)cc1	72	0	0	0
C[C@@H]1CN([C@H](C)CO)C(=O)Cc2cc(NC(=O)Nc3ccc4c(c3)OCO4)ccc2O[C@@H]1CN(C)S(=O)(=O)c1ccccc1	-	0	0	0
Cc1ccc2nc(C3CCN(C(=O)c4ccco4)CC3)[nH]c2c1	-	0	-	-
CC(C)NC[C@H](O)COc1cccc2[nH]ccc12	0	0	0	0
Cc1[nH]c(=O)c(C(=O)/C=C/c2ccccc2F)c2c1CCCC2	-	86	0	0
CCO[C@H]1OC(C(=O)NCc2nc3ccccc3[nH]2)=C[C@@H](C2CC2)[C@@H]1CCCO	0	0	0	61
Cc1ccc(N(C(=O)c2cc3ccccc3oc2=O)C2C=CS(=O)(=O)C2)cc1 (configuration not stated)	77	0	0	0
CN(C)Cc1c[nH]c2nccnc12	0	0	0	0
Cc1ccc(S(=O)(=O)N2CCCCC2)cc1NC(=O)Cn1ncc(Cl)c(Cl)c1=O	99	54	0	75
COc1ccc(NN=Nc2ccc([N+](=O)[O-])cc2)cc1	0	0	0	0
CCOC(=O)C1CCN(S(=O)(=O)c2ccc3c4c(cccc24)C(=O)N3CC)CC1	0	0	0	0
Cc1ccc(/C=N/NC(=O)C(C)Oc2cccc3ccccc23)o1 (configuration not stated)	0	0	0	-
Cc1ccc(Cl)cc1NC(=O)c1cc2ccccc2cc1O	78	0	0	0
O=C(C[C@@H]1CC[C@H]2[C@@H](COC[C@@H](O)CN2Cc2cccc(C(F)(F)F)c2)O1)NCc1ccc(F)cc1	98	0	0	0
O=C(/C=C/c1ccc(Cl)cc1)N1CCN(CCN2C(=O)c3cccc4cccc(c34)C2=O)CC1	0	0	0	0
CCCCCC1CCC(c2ccc(/C(N)=N/O)cc2)CC1 (configuration not stated)	0	-	0	0
Oc1ccc(C[C@@H](CN2CCCC2CN2C(=S)NC[C@@H]2Cc2ccccc2)N2C[C@H](Cc3ccccc3)N(CC3CCCCC3)C2=S)cc1 (some centres not stated)	0	0	0	0
SMILES	PAX8 reporter	LGR2 antag	F508del corr	EWS-Fli inh
Cn1c(/C=C/c2ccc(Br)cc2)c([N+](=O)[O-])c(=O)n(C)c1=O	62.7	0	0	0
CC(=O)N/C(=C\c1ccccc1)C(=O)NC(C)C(=O)O (configuration not stated)	0	0	0	0
CCS(=O)(=O)N1CC2(CN(Cc3ccccc3F)[C@@H](CO)c3c2c2ccc(OC)cc2n3C)C1	0	0	0	0
Cc1cc(OCCCn2cnc3ccccc3c2=O)ccc1[N+](=O)[O-]	88	0	0	0
CC(C)(C)[C@@H]1CCC(=O)N(CC[C@H](N=[N+]=[N-])c2ccccc2)CC1	0	0	0	0
COC[C@H](NS(=O)(=O)c1ccc(Br)cc1F)[C@@H](O)c1ccccc1	0	0	0	0
COCCNC(=O)c1cc(-c2ccc(-c3ccccc3)cc2)nc2ccccc12	0	0	9.9	0
CCc1ccc(-c2cc(C(=O)Nn3cnnc3)c3ccccc3n2)cc1	-	0	0	78
O=C(CSc1nnc(Cc2cccs2)n1C1CCCCC1)N1CCN(C(=O)c2ccco2)CC1	73.6	-	-	-
CN(C)CC(=O)N1[C@@H]2Cn3c(ccc(-c4ccncc4)c3=O)[C@H]1[C@@H](C(=O)NC1CCC1)[C@@H]2CO	0	0	0	0
Cc1cc(-c2csc(NC(=O)c3ccc(C#N)cc3)n2)c(C)n1Cc1ccco1	121	-	0	0
CC1CC(C)(C)CC2(C1)NC(=O)N(CC(=O)Nc1c(F)cccc1F)C2=O (configuration not stated)	0	0	0	0
O=C(O)CC(NC(=O)C1c2ccccc2Oc2ccccc21)c1ccc(OC2CCCC2)cc1 (configuration not stated)	121	0	0	0
CCCNC(=O)[C@@]1(c2ccc([N+](=O)[O-])cc2)CC(=O)N(CC23CC4CC(CC(C4)C2)C3)[C@@H]1c1ccc(CO)cc1I	105	-	0	0
C[C@@H]1CN([C@@H](C)CO)C(=O)c2cc(NS(=O)(=O)c3ccccc3)ccc2O[C@@H](C)CCCCO[C@H]1CN(C)C(=O)Nc1ccc(C(F)(F)F)cc1	0	0	0	0
CC(=O)C1=C(O)C(=O)N(CCc2ccccc2)C1c1ccccc1[N+](=O)[O-] (configuration not stated)	122	0	0	0
CC1(C(=O)NS(=O)(=O)c2cccc(C#N)c2)CCN1C(=O)c1ccccc1CCc1ccccc1 (configuration not stated)	0	0	0	0
COc1ccccc1C(=O)NC(C)c1cccc2ccccc12 (configuration not stated)	0	0	0	0
COc1ccccc1-c1ccc(C2[C@@H]3CN(S(=O)(=O)c4ccccc4)C[C@H]2N3)cc1 (some centres not stated)	0	0	0	53.3
CCN(CC)CCNC(=O)c1ccc(NC(=O)c2cn(-c3ccc(F)cc3)nc2-c2cccc(OC)c2)cc1	0	0	0	59
Cc1ccc2nc(NC(=O)c3ccccc3F)sc2c1	0	0	0	0
O=C(Nc1nc2ccccc2[nH]1)c1ccc(Cl)cc1	0	57	0	53
C[C@H]1CN([C@@H](C)CO)C(=O)c2cc(-c3cccc(F)c3)cnc2O[C@H]1CN(C)C(=O)C1CCOCC1	0	0	0	0
CCCNC(=O)Cn1c(=O)n(C)c2ccccc21	0	0	0	0
